The campaign covered roughly 5,500 compounds. About 2,000 (36%) were called active. About 18% were inconclusive and are not listed. Cut-off read from the data, not from the text of the source: active = normalized growth mostly below about 0.91 (no sharp cut-off); inconclusive = no clear call, values can overlap the other calls; inactive = mostly above about 0.92. This is one part of the list.
Test: chemical genetic growth profiling, strain panel (AID 1159580);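 note: tested at 20 µM; growth read once vehicle control cultures reached saturation at 30 °C; 1 = growth at the plate median or of vehicle wells; lower values mean less growth of the strain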
Conditions: growth OD

Measured: normalized growth

CC(=O)OCC(OC(C)=O)C(OC(C)=O)C(OC(C)=O)C(OC(C)=O)C(COC(C)=O)OC(C)=O (stereo not given)
inactive: S. cerevisiae deletion strains, locus YAL021C, strain ccr4, active compounds read low 0.998 | S. cerevisiae deletion strains, locus YAL026C, strain drs2, active compounds read low 0.993 | S. cerevisiae deletion strains, locus YAL030W, strain snc1, active compounds read low 0.994 | S. cerevisiae deletion strains, locus YBL061C, strain skt5, active compounds read low 0.985 | S. cerevisiae deletion strains, locus YBR009C, strain hhf1, active compounds read low 0.994 | S. cerevisiae deletion strains, locus YBR021W, strain FUR4, active compounds read low 1.01 | S. cerevisiae deletion strains, locus YBR023C, strain chs3, active compounds read low 0.99 | S. cerevisiae deletion strains, locus YBR171W, strain sec66, active compounds read low 0.985 | S. cerevisiae deletion strains, locus YBR229C, strain ROT2, active compounds read low 0.996 | S. cerevisiae deletion strains, locus YBR231C, strain swc5, active compounds read low 0.989 | S. cerevisiae deletion strains, locus YBR279W, strain paf1, active compounds read low 0.994 | S. cerevisiae deletion strains, locus YCL011C, strain gbp2, active compounds read low 0.996 | S. cerevisiae deletion strains, locus YCL016C, strain dcc1, active compounds read low 0.994 | S. cerevisiae deletion strains, locus YCL029C, strain bik1, active compounds read low 0.984 | S. cerevisiae deletion strains, locus YCL061C, strain MRC1, active compounds read low 0.992 | S. cerevisiae deletion strains, locus YCL069W, strain vba3, active compounds read low 0.999 | S. cerevisiae deletion strains, locus YCR088W, strain abp1, active compounds read low 0.991 | S. cerevisiae deletion strains, locus YDL005C, strain med2, active compounds read low 0.989 | S. cerevisiae deletion strains, locus YDL035C, strain GPR1, active compounds read low 1.07 | S. cerevisiae deletion strains, locus YDL040C, strain nat1, active compounds read low 0.98 | S. cerevisiae deletion strains, locus YDL074C, strain BRE1, active compounds read low 1.09 | S. cerevisiae deletion strains, locus YDL101C, strain DUN1, active compounds read low 1 | S. cerevisiae deletion strains, locus YDL185W, strain tfp1, active compounds read low 0.991 | S. cerevisiae deletion strains, locus YDL192W, strain arf1, active compounds read low 1.02 | S. cerevisiae deletion strains, locus YDR001C, strain nth1, active compounds read low 0.99 | S. cerevisiae deletion strains, locus YDR069C, strain doa4, active compounds read low 0.986 | S. cerevisiae deletion strains, locus YDR101C, strain arx1, active compounds read low 1.01 | S. cerevisiae deletion strains, locus YDR137W, strain rgp1, active compounds read low 1.01 | S. cerevisiae deletion strains, locus YDR150W, strain NUM1, active compounds read low 1.01 | S. cerevisiae deletion strains, locus YDR159W, strain sac3, active compounds read low 0.979 | S. cerevisiae deletion strains, locus YDR162C, strain NBP2, active compounds read low 1.03 | S. cerevisiae deletion strains, locus YDR195W, strain ref2 0.943 | S. cerevisiae deletion strains, locus YDR297W, strain sur2, active compounds read low 0.992 | S. cerevisiae deletion strains, locus YDR318W, strain mcm21, active compounds read low 0.999 | S. cerevisiae deletion strains, locus YDR334W, strain swr1, active compounds read low 0.983 | S. cerevisiae deletion strains, locus YDR335W, strain msn5, active compounds read low 0.986 | S. cerevisiae deletion strains, locus YDR388W, active compounds read low 0.983 | S. cerevisiae deletion strains, locus YDR392W, strain spt3, active compounds read low 0.99 | S. cerevisiae deletion strains, locus YDR502C, strain sam2, active compounds read low 0.998 | S. cerevisiae deletion strains, locus YEL003W, strain gim4, active compounds read low 0.993 | S. cerevisiae deletion strains, locus YEL037C, strain rad23, active compounds read low 0.989 | S. cerevisiae deletion strains, locus YEL061C, strain CIN8 (second series), active compounds read low 0.979 | S. cerevisiae deletion strains, locus YER015W, strain faa2, active compounds read low 0.992 | S. cerevisiae deletion strains, locus YER016W, strain bim1, active compounds read low 0.988 | S. cerevisiae deletion strains, locus YER110C, active compounds read low 0.963 | S. cerevisiae deletion strains, locus YER111C, strain swi4, active compounds read low 0.985 | S. cerevisiae deletion strains, locus YER155C, strain BEM2 (second series), active compounds read low 0.981 | S. cerevisiae deletion strains, locus YER155C, strain BEM2, active compounds read low 0.972 | S. cerevisiae deletion strains, locus YER167W, strain BCK2, active compounds read low 1.01 | S. cerevisiae deletion strains, locus YFR010W, strain ubp6, active compounds read low 0.989 | S. cerevisiae deletion strains, locus YGL078C, strain dbp3, active compounds read low 0.976 | S. cerevisiae deletion strains, locus YGL086W, strain mad1, active compounds read low 1 | S. cerevisiae deletion strains, locus YGL167C, strain pmr1, active compounds read low 0.998 | S. cerevisiae deletion strains, locus YGL173C, strain kem1, active compounds read low 0.991 | S. cerevisiae deletion strains, locus YGL227W, strain vid30, active compounds read low 0.99 | S. cerevisiae deletion strains, locus YGL240W, strain doc1, active compounds read low 0.998 | S. cerevisiae deletion strains, locus YGL248W, strain PDE1, active compounds read low 1.03 | S. cerevisiae deletion strains, locus YGL253W, strain hxk2, active compounds read low 0.984 | S. cerevisiae deletion strains, locus YGR078C, strain PAC10, active compounds read low 1.02 | S. cerevisiae deletion strains, locus YGR135W, strain pre9, active compounds read low 0.964 | S. cerevisiae deletion strains, locus YGR252W, strain gcn5, active compounds read low 0.996 | S. cerevisiae deletion strains, locus YHR013C, strain ard1, active compounds read low 0.964 | S. cerevisiae deletion strains, locus YHR027C, strain rpn1, active compounds read low 0.995 | S. cerevisiae deletion strains, locus YHR030C, strain SLT2, active compounds read low 1.01 | S. cerevisiae deletion strains, locus YHR079C, strain IRE1 (second series), active compounds read low 0.987 | S. cerevisiae deletion strains, locus YHR094C, strain hxt1, active compounds read low 0.987 | S. cerevisiae deletion strains, locus YHR129C, strain ARP1, active compounds read low 1 | S. cerevisiae deletion strains, locus YHR142W, strain chs7, active compounds read low 0.983 | S. cerevisiae deletion strains, locus YHR200W, strain rpn10, active compounds read low 0.986 | S. cerevisiae deletion strains, locus YIL066C, strain RNR3, active compounds read low 1.02 | S. cerevisiae deletion strains, locus YIL073C, strain SPO22, active compounds read low 1.06 | S. cerevisiae deletion strains, locus YIL125W, strain kgd1, active compounds read low 0.976 | S. cerevisiae deletion strains, locus YIR030C, strain dcg1, active compounds read low 0.978 | S. cerevisiae deletion strains, locus YJL092W, strain hpr5, active compounds read low 0.998 | S. cerevisiae deletion strains, locus YJL095W, strain BCK1 (second series), active compounds read low 0.985 | S. cerevisiae deletion strains, locus YJL095W, strain BCK1, active compounds read low 1.05 | S. cerevisiae deletion strains, locus YJL115W, strain asf1, active compounds read low 0.975 | S. cerevisiae deletion strains, locus YJL129C, strain trk1, active compounds read low 0.988 | S. cerevisiae deletion strains, locus YJL134W, strain LCB3, active compounds read low 1 | S. cerevisiae deletion strains, locus YJL154C, strain vps35, active compounds read low 0.986 | S. cerevisiae deletion strains, locus YJL164C, strain tpk1, active compounds read low 0.986 | S. cerevisiae deletion strains, locus YJL166W, strain qcr8, active compounds read low 0.993 | S. cerevisiae deletion strains, locus YJL168C, strain set2, active compounds read low 0.98 | S. cerevisiae deletion strains, locus YJL187C, strain SWE1 (second series), active compounds read low 1.02 | S. cerevisiae deletion strains, locus YJL187C, strain SWE1, active compounds read low 1 | S. cerevisiae deletion strains, locus YJR043C, strain POL32, active compounds read low 1.07 | S. cerevisiae deletion strains, locus YKL009W, strain mrt4, active compounds read low 1.01 | S. cerevisiae deletion strains, locus YKL068W, active compounds read low 0.995 | S. cerevisiae deletion strains, locus YKL085W, strain MDH1 (second series), active compounds read low 0.992 | S. cerevisiae deletion strains, locus YKL085W, strain MDH1, active compounds read low 0.992 | S. cerevisiae deletion strains, locus YKL160W, strain elf1, active compounds read low 0.997 | S. cerevisiae deletion strains, locus YKR001C, strain vps1, active compounds read low 1.04 | S. cerevisiae deletion strains, locus YKR026C, strain gcn3, active compounds read low 0.999 | S. cerevisiae deletion strains, locus YKR091W, strain srl3, active compounds read low 0.991 | S. cerevisiae deletion strains, locus YLL001W, strain dnm1, active compounds read low 0.989 | S. cerevisiae deletion strains, locus YLL026W, active compounds read low 0.994 | S. cerevisiae deletion strains, locus YLL041C, strain sdh2, active compounds read low 0.995 | S. cerevisiae deletion strains, locus YLR027C, strain aat2, active compounds read low 0.995 | S. cerevisiae deletion strains, locus YLR039C, strain RIC1, active compounds read low 1.2 | S. cerevisiae deletion strains, locus YLR058C, strain SHM2, active compounds read low 1.02 | S. cerevisiae deletion strains, locus YLR102C, strain apc9, active compounds read low 0.975 | S. cerevisiae deletion strains, locus YLR221C, strain rsa3, active compounds read low 0.999 | S. cerevisiae deletion strains, locus YLR258W, strain gsy2, active compounds read low 0.994 | S. cerevisiae deletion strains, locus YLR262C, strain YPT6 (second series), active compounds read low 1.01 | S. cerevisiae deletion strains, locus YLR268W, strain sec22, active compounds read low 1.04 | S. cerevisiae deletion strains, locus YLR320W, strain mms22, active compounds read low 0.992 | S. cerevisiae deletion strains, locus YLR330W, strain CHS5, active compounds read low 1 | S. cerevisiae deletion strains, locus YLR342W, strain FKS1, active compounds read low 0.987 | S. cerevisiae deletion strains, locus YLR357W, strain rsc2, active compounds read low 0.982 | S. cerevisiae deletion strains, locus YLR370C, strain arc18, active compounds read low 0.99 | S. cerevisiae deletion strains, locus YLR371W, strain rom2, active compounds read low 0.989 | S. cerevisiae deletion strains, locus YLR384C, strain iki3, active compounds read low 1 | S. cerevisiae deletion strains, locus YLR418C, strain cdc73, active compounds read low 1.01 | S. cerevisiae deletion strains, locus YML016C, strain PPZ1, active compounds read low 1.01 | S. cerevisiae deletion strains, locus YML032C, strain rad52, active compounds read low 0.993 | S. cerevisiae deletion strains, locus YML120C, strain ndi1, active compounds read low 0.985 | S. cerevisiae deletion strains, locus YML124C, strain tub3, active compounds read low 0.99 | S. cerevisiae deletion strains, locus YMR058W, strain fet3, active compounds read low 0.994 | S. cerevisiae deletion strains, locus YMR078C, strain ctf18, active compounds read low 0.981 | S. cerevisiae deletion strains, locus YMR125W, strain sto1, active compounds read low 0.975 | S. cerevisiae deletion strains, locus YMR129W, active compounds read low 0.991 | S. cerevisiae deletion strains, locus YMR205C, strain PFK2, active compounds read low 0.985 | S. cerevisiae deletion strains, locus YMR223W, strain ubp8, active compounds read low 0.993 | S. cerevisiae deletion strains, locus YMR231W, strain pep5, active compounds read low 1 | S. cerevisiae deletion strains, locus YMR307W, strain GAS1, active compounds read low 1.09 | S. cerevisiae deletion strains, locus YNL067W, strain RPL9B, active compounds read low 1.01 | S. cerevisiae deletion strains, locus YNL071W, strain lat1, active compounds read low 0.99 | S. cerevisiae deletion strains, locus YNL128W, strain TEP1, active compounds read low 1 | S. cerevisiae deletion strains, locus YNL209W, strain ssb2, active compounds read low 0.998 | S. cerevisiae deletion strains, locus YNL233W, strain BNI4, active compounds read low 1.03 | S. cerevisiae deletion strains, locus YNL248C, strain rpa49, active compounds read low 1.01 | S. cerevisiae deletion strains, locus YNL250W, strain rad50, active compounds read low 0.978 | S. cerevisiae deletion strains, locus YNL271C, strain bni1, active compounds read low 0.998 | S. cerevisiae deletion strains, locus YNL298W, strain CLA4, active compounds read low 0.987 | S. cerevisiae deletion strains, locus YNL307C, strain MCK1, active compounds read low 0.977 | S. cerevisiae deletion strains, locus YNL322C, strain KRE1 (second series), active compounds read low 0.993 | S. cerevisiae deletion strains, locus YNR049C, strain mso1, active compounds read low 0.975 | S. cerevisiae deletion strains, locus YNR052C, strain pop2, active compounds read low 0.962 | S. cerevisiae deletion strains, locus YOL006C, strain TOP1, active compounds read low 1.27 | S. cerevisiae deletion strains, locus YOL012C, strain htz1 1.05 | S. cerevisiae deletion strains, locus YOL147C, strain pex11, active compounds read low 0.997 | S. cerevisiae deletion strains, locus YOR001W, strain rrp6, active compounds read low 0.997 | S. cerevisiae deletion strains, locus YOR061W, strain CKA2, active compounds read low 0.997 | S. cerevisiae deletion strains, locus YOR069W, strain VPS5, active compounds read low 1.01 | S. cerevisiae deletion strains, locus YOR070C, strain gyp1, active compounds read low 0.99 | S. cerevisiae deletion strains, locus YOR080W, strain dia2, active compounds read low 0.985 | S. cerevisiae deletion strains, locus YOR083W, strain WHI5, active compounds read low 0.995 | S. cerevisiae deletion strains, locus YOR106W, strain vam3, active compounds read low 0.989 | S. cerevisiae deletion strains, locus YOR136W, strain idh2, active compounds read low 0.973 | S. cerevisiae deletion strains, locus YOR144C, strain elg1, active compounds read low 0.975 | S. cerevisiae deletion strains, locus YOR184W, strain ser1, active compounds read low 1.06 | S. cerevisiae deletion strains, locus YOR265W, strain rbl2, active compounds read low 0.983 | S. cerevisiae deletion strains, locus YOR270C, strain vph1, active compounds read low 0.981 | S. cerevisiae deletion strains, locus YOR290C, strain snf2, active compounds read low 0.978 | S. cerevisiae deletion strains, locus YOR316C, strain cot1, active compounds read low 0.987 | S. cerevisiae deletion strains, locus YPL051W, strain arl3, active compounds read low 0.995 | S. cerevisiae deletion strains, locus YPL078C, strain atp4, active compounds read low 0.993 | S. cerevisiae deletion strains, locus YPL106C, strain sse1, active compounds read low 1.01 | S. cerevisiae deletion strains, locus YPL240C, strain hsp82, active compounds read low 0.996 | S. cerevisiae deletion strains, locus YPR119W, strain clb2, active compounds read low 0.989 | S. cerevisiae deletion strains, locus YPR141C, strain kar3, active compounds read low 0.997 | S. cerevisiae deletion strains, locus YPR163C, strain tif3, active compounds read low 0.998 | S. cerevisiae deletion strains, locus YPR167C, strain met16, active compounds read low 0.962 | S. cerevisiae deletion strains, strain wtn01, active compounds read low 1.03 | S. cerevisiae strains, strain wild type, active compounds read low 1.04

— PubChem BioAssay AID1159580 (chemical genetic matrix, 2015)
